Measured values: PubChem BioAssay (NCI)
About 83,000 compounds went through this panel and 20% of them were active in at least one assay; those are over-represented in the sample as a whole.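 In brief: 96-well plates, 48 h treatment, single concentration, percent growth endpoint.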 A number with no mark means an inactive call. Activity calls are given as the source filed them. The calls were made as follows: active = growth percent below 10; inactive = the rest.

What was measured:
Test in all cases: NCI-60 one-dose screen, 48 h (100 = growth as untreated, 0 = no growth, -100 = all killed)
Conditions in all cases: 10 µM unless noted
NCI-H23 lung = tested on: NCI-H23 lung
NCI-H226 lung = tested on: NCI-H226 lung
NCI-H322M lung = tested on: NCI-H322M lung
HOP-62 NSCLC = tested on: HOP-62 NSCLC
NCI-H460 lung = tested on: NCI-H460 lung
HOP-92 NSCLC = tested on: HOP-92 NSCLC
A549/ATCC NSCLC = tested on: A549/ATCC NSCLC
786-0 renal = tested on: 786-0 renal
COLO 205 colon = tested on: COLO 205 colon
NCI-H522 lung = tested on: NCI-H522 lung

SMILES	growth (NCI-H23 lung)	growth (NCI-H226 lung)	growth (NCI-H322M lung)	growth (HOP-62 NSCLC)	growth (NCI-H460 lung)	growth (HOP-92 NSCLC)	growth (A549/ATCC NSCLC)	growth (786-0 renal)	growth (COLO 205 colon)	growth (NCI-H522 lung)
COc1cccc(/C=C/C(=O)c2cc3c(N)c(C(=O)Nc4cccc(Cl)c4C)sc3nc2C)c1	20.4%	-23.6% (active)	7.75% (active)	-24.1% (active)	-23.5% (active)	20.3%	3.76% (active)	-43.8% (active)	-27.1% (active)	–
Cc1nn(-c2ccccc2)c(N2CCCCC2)c1/C=N/NC(=O)Cn1c(=O)sc2ccccc21	82.6%	92.8%	76.3%	77.3%	81.5%	65.6%	66%	97.2%	88.2%	–
COc1cc(N2C(=O)[C@H](c3ccccc3)C2c2ccc(SC)cc2)cc(OC)c1OC (stereo partly specified)	16%	56.1%	37.7%	20.7%	4.99% (active)	-0.302% (active)	4.39% (active)	5.94% (active)	-52% (active)	–
Cc1cc(C)c(-c2c(O)c(Br)c(-c3c(C)cc(C)c(Br)c3C)c(O)c2Br)c(C)c1Br	43.7%	52.1%	38.1%	62%	1.57% (active)	-3.74% (active)	18.6%	24.8%	-67.2% (active)	-70.3% (active)
CN1CCCc2cc(/C=C3/SC(=S)N(CCc4ccc(O)cc4)C3=O)ccc21	94.1%	88.5%	95.1%	101%	95.1%	48.3%	87.3%	87.6%	112%	43.8%
COc1cc(C2=NN(C(C)=O)C(c3ccc(N(C)C)cc3)C2)cc(OC)c1OC (stereo unspecified)	88.8%	97.8%	82.7%	83.9%	107%	79.7%	90.6%	79.7%	108%	72.4%
O=C(N/N=C/c1ccc(O)cc1O)c1ccc(Nc2ccnc(C(F)(F)F)c2)cc1	52.4%	16.8%	-3.47% (active)	31.1%	24.6%	40.9%	80.6%	33.7%	9.64% (active)	–
Cc1ccc(-c2nc(C#N)c(S(=O)(=O)NCCO)o2)cc1	82.3%	86.6%	92%	90.4%	88.6%	66.1%	90%	61.3%	43.1%	-4.75% (active)
Clc1nn2c(Cn3cnc4c(NCc5ccccc5)ncnc43)nnc2c2ccccc12	53.6%	42.5%	21%	37.9%	34%	5.22% (active)	40%	40%	35.1%	–
Cc1c2cc[nH]c(=O)c2c(C)c2c1[nH]c1ccc(OC(=O)c3ccccc3)cc12	24.4%	38.5%	40.8%	18.7%	1.23% (active)	40.9%	6.49% (active)	44.9%	30.4%	26.9%
O=c1[nH]cnc2c1C(c1ccc(Br)cc1)c1sc3c(F)cccc3c1O2 (stereo unspecified)	92.8%	92.2%	88.1%	97.9%	–	49.2%	96.3%	105%	102%	88.1%
C/C(=C(/c1ccc(Cl)cc1)c1ccc(OCCCN(C)C)cc1)c1ccc(Cl)cc1	91.2%	108%	85.9%	115%	72.7%	74.4%	68.1%	86.8%	48.9%	–
Cc1ccc(C)n1/C=C/n1c(C)ccc1C	94.7%	99%	103%	114%	–	75%	95.5%	107%	96.9%	83.8%
O=C1Nc2ccccc2/C1=C/c1cn(C[C@@H](O)Cn2c3ccccc3c(=O)c3ccccc32)c2ccccc12	84.1%	63.1%	75.9%	62.2%	74.3%	52.9%	71.6%	86.4%	84.1%	–
CCOC(=O)c1c(C)nc2ccccc2c1/C=C/c1ccc(OC)cc1	46.3%	61.8%	95.8%	71.8%	78.1%	44.5%	57.6%	77.8%	83.6%	–
CC(O)c1ncc(/C=C2\SC(=S)N(Cc3ccccc3)C2=O)s1 (stereo unspecified)	103%	97.2%	100%	104%	–	73.4%	105%	87.3%	96.2%	5.34% (active)
O=C(Nc1nc(C(=O)N2CCN(C(c3ccccc3)c3ccccc3)CC2)cs1)c1ccc(NC2CCCCC2)c([N+](=O)[O-])c1	77.2%	60.1%	91.6%	90.9%	–	63.7%	93.2%	87.7%	103%	67.3%
Nc1c(C(=O)Nc2cccc3ncccc23)sc2nc3c(cc12)C(=O)CCC3	53.8%	62.2%	62.2%	39%	–	41.8%	49.6%	56.5%	45.9%	11.1%
COc1cc(C#Cc2ccc(=O)oc2C#Cc2ccccc2)cc(OC)c1OC	64.8%	76.6%	103%	102%	84.7%	112%	95.7%	83%	23.6%	–
Cn1cc(-c2ccc3cc(-c4ccc(CC(=O)Nc5cc(C(C)(C)C)on5)cc4)cnc3c2)cn1	46.1%	43%	16.5%	44.4%	–	50.9%	16.5%	-92.6% (active)	35.3%	17.2%
O=C(N/N=C/c1ccc([N+](=O)[O-])cc1)c1ccc2nc(-c3ccc(Cl)cc3)[nH]c2c1	16.2%	54.8%	70.1%	44.8%	–	59.7%	34.5%	49%	2.28% (active)	33%
COc1ccc(/C=C/C(=O)c2ccc(NC(=O)CSc3nnc(-c4cc(-c5ccccc5)nc5ccccc45)n3-c3ccccc3)cc2)cc1	93.2%	102%	99.6%	97.3%	–	84.9%	97.9%	95.4%	110%	83.9%
COc1ccc(OC)c(Nc2nnc(-c3ccc(Cl)cc3)o2)c1	75%	93.8%	56.9%	46.7%	–	100%	44.7%	26.4%	99.1%	89.9%
CCCCn1sc(=O)n(Cc2ccc(CNC(=O)OCc3ccc4c(Cl)cc(Cl)c(O)c4n3)cc2)c1=O	75.3%	73.2%	61.5%	40.4%	26.5%	74.5%	48.7%	67.9%	98.1%	–
CCOC(=O)c1c(-c2ccccc2)n2c(=O)cc(C)c3c(O)c(O)cc1c32	66.2%	84.6%	50.3%	39.4%	–	47%	43.1%	62.7%	86.9%	66.2%
CN(C)Cc1ccc(C(=O)Nc2ccc3ncnc(Nc4ccc(Oc5cccc(F)c5)c(Cl)c4)c3c2)cc1	49.5%	80.2%	4.65% (active)	45.1%	–	36.2%	8.26% (active)	-84.9% (active)	-53.3% (active)	-29.6% (active)
CC(C)c1ccc(C(=O)Nc2sc3cc(O)ccc3c2C#N)cc1	46.2%	58.2%	61.7%	41.1%	–	79.2%	44.6%	31.2%	91.8%	54.2%
N=c1c2c(=N)n3c(nc2nc2n1-c1ccccc1Sc1ccccc1-2)sc1cc(Cl)ccc13	7.38% (active)	32.9%	47.1%	76.8%	–	-14.1% (active)	14%	30%	44.8%	4.09% (active)
COc1ccc2cc(-c3ccc(-c4ccc(C(=N)N)s4)s3)ccc2c1	0.368% (active)	97%	22.6%	-8.34% (active)	-59.8% (active)	65.5%	-18.9% (active)	-53.6% (active)	-4.44% (active)	–
